# ERp5 inh: blocks human ERp5 reductase activity on insulin | inhibition, % at 9.99 µM | 350,000 tested, 0.05% active | ERp5 insulin aggregation, absorbance 650 nm, 90 min | Q15084;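 active means mean replicate inhibition above about 25%, with every replicate also reaching it, limit read from the data, passing the limit was not always enough; inconclusive means only one of those two criteria met; inactive means neither criterion met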
# Vif imaging: inhibitors of HIV Vif; inhibition, % at 7.49 µM; HEK293T cells, Vif self-association by quenched fluorescence, imaging, 24 h; 340,000 tested, 0.35% active; AID 602346; in the data active means inhibition above about 50%, passing the limit was not always enough; inconclusive means no clear call, values can overlap the other calls; inactive means below about 31%
# PvdQ acylase: blocks Pseudomonas aeruginosa PvdQ acylase activity. purified PvdQ acylase, fluorescence plate reader. inhibition, % at 10 µM. 340,000 tested, 0.063% active. AID 488965; in the data active means inhibition above about 30%, passing the limit was not always enough; inconclusive means no clear call, values can overlap the other calls;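 further: 0% = vehicle neutral wells and 100% = reference inhibitor wells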
# Glyco luc inh: N-linked glycosylation inhibition | 360,000 tested, 0.23% active | D54 ERlucT glycosylation luciferase reporter, 24 h; percent of 100 nM tunicamycin response | reporter increase, % at 12.5 µM | AID 588692;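 active means mean luciferase reporter signal, scaled so untreated is 0 and the glycosylation-blocking control 100, at or above a set limit in every replicate; inconclusive means mean reaches the limit but not every replicate does; inactive means mean below the limit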;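 further: luciferase carries N-glycosylation sites so blocking glycosylation raises the light; 0% = median of neutral control wells and 100% = median of 100 nM tunicamycin wells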
# PDI turbidity: blocks human protein disulfide isomerase activity; 350,000 tested, 0.052% active; AID 588391; PDI insulin aggregation turbidity, A650, 90 min; P07237; inhibition, % at 10 µM;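 active means mean inhibition across replicates of 30% or more, whatever share of single replicates reach that level; inconclusive means mean inhibition below 30% while every single replicate reaches 30%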
# Target sequence (P07237 whole entry, looked up): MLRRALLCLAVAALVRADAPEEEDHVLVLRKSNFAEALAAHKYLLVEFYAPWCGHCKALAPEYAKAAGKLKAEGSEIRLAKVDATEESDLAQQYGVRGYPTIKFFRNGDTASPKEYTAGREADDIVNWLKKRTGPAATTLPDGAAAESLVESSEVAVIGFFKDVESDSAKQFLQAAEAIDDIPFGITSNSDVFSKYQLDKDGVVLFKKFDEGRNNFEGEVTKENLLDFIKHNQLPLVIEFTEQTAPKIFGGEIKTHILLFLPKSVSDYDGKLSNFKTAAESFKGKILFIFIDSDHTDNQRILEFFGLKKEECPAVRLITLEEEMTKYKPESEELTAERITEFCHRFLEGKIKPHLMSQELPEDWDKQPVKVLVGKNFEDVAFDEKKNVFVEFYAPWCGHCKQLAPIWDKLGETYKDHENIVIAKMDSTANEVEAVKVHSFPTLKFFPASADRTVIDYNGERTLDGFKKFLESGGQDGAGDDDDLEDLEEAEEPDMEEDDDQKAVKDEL
# * marks the source's active call; other numbers are inactive results; ? = inconclusive; nt = no result shown. A selection: hits, their analogues and other compounds. The true share with any hit is near 0.56%.
SMILES,ERp5 inh,Vif imaging,PvdQ acylase,Glyco luc inh,PDI turbidity
COc1cc(C(=O)N2CCN(Cc3ccc4c(c3)OCO4)CC2)c([N+](=O)[O-])cc1OC,1.8,5.9,-3.6,-0.5,-8.0
O=C(c1cc(COc2cccc3cccnc23)on1)N1CCC[C@H]1CO,8.1,50.7*,nt,2.0,-7.2
CCOC(=O)c1cc2[nH]c3ccccc3c2[n+](-c2ccc([N+](=O)[O-])cc2)c1C,nt,-4.0,-8.1,14.9,7.4
O=C(O)CSc1ncnc2c1oc1ccccc12,nt,15.8,7.5,1.0,1.0
CCOc1ccc2nc(NS(=O)(=O)Cc3ccccc3)sc2c1,nt,106.1*,-9.0,22.5,?
COc1cc(CNc2ncnc3c2ncn3[C@H]2CN(CCN3CCOCC3)C[C@@H](CO)O2)cc(OC)c1OC,8.3,69.7*,nt,1.2,-73.0
COc1cc2cc(/C=C/C(=O)c3ccco3)c(Cl)nc2cc1OC,nt,33.1,-10.0,48.8*,-0.7
COc1ccc(/C=N/n2c(=O)[nH]c3c([nH]c4ccc(C)cc43)c2=O)cc1CN1CCOCC1,1.6,-5.0,2.1,1.2,-5.7
O=C(COc1ccccc1)OCC(=O)c1ccc(S(=O)(=O)N2CCCCC2)cc1,-2.2,-4.2,39.9*,-1.5,1.0
COc1cc(C(=O)NC2CCN(C)CC2)ccc1Nc1ncc2c(n1)N(Cc1ccccc1)CCC(=O)N2C,13.1,-0.1,0.4,104.8*,-7.1
Cc1cccc([C@@H]2[C@@H]3C(=O)N(Cc4ccccc4)C(=O)[C@@H]3[C@]3(Cc4ccccc4)C(=O)N(c4cccc(Cl)c4)C(=O)N23)c1,-7.2,-1.0,-15.4,40.7*,8.6
CC(=O)N(CCC1(C(C)C)CCOC(C)(C)C1)Cc1ccco1 (stereo not drawn),nt,-3.1,-6.9,-0.1,7.9
CC(=O)c1cccc(-c2ccnc3c2CC(C(=O)NCc2ccc(F)c(F)c2)O3)c1 (stereo not drawn),4.3,8.2,nt,34.5*,3.9
O=c1[nH]c(=O)c2nc3c4ccccc4c4ccccc4c3nc2[nH]1,-2.2,16.0,6.8,95.9*,14.8
CC(C)C(=O)Nc1cccc(S(=O)(=O)NC2=NCCC2)c1,7.5,-2.0,nt,5.8,-1.0
CSc1sc(C(=O)O)c(C)c1C(C)=O,nt,56.3*,-17.4,0.6,0.5
C=CCn1c(SCC(=O)c2ccc(O)c(O)c2)nnc1-c1ccccc1OC,0.1,53.6*,2.4,-4.0,-2.4
COc1ccccc1CSc1nc2c(c(=O)n(C)c(=O)n2C)n1C,2.6,-6.7,-3.5,-1.3,5.9
COC(=O)c1noc(-c2ccc(OC)cc2)n1,nt,3.8,70.9*,-1.4,21.4
O=C(NCCCN1CCOCC1)c1ccc(S(=O)(=O)Nc2ccccc2)cc1,-1.0,-18.6,1.8,-2.0,4.4
Cc1cc2c3c(c1)C1(C(=O)N3C(C)(C)CC2C)C(C#N)=C(N)Oc2n[nH]c(C)c21 (stereo not drawn),nt,21.1,-10.6,-1.0,38.4*
O=C1NC[C@H](Cc2ccc(O)cc2)N(CC2CCCCC2)C1=O,6.2,4.9,-3.7,3.8,34.4*
CCCCCCCCCCCCCCCC[n+]1ccc(/C=N/O)cc1,12.9,-4.2,-67.8,87.1*,0.5
CC1CCC(NC(=O)N(CCCl)N=O)CC1 (stereo not drawn),1.6,58.9*,3.2,?,10.5
COc1ccc(-n2ncc(Cl)c(Cl)c2=O)cc1,2.9,3.3,nt,0.9,1.4
SMILES,ERp5 inh,Vif imaging,PvdQ acylase,Glyco luc inh,PDI turbidity
C=CC[C@@H](CC(=O)N(CCO)Cc1ccccc1)C(=O)N[C@H](COC(=O)[C@@H](CC=C)Cc1ccc(F)cc1)C(C)(C)C,6.3,54.8*,2.3,-3.0,-0.1
CCN(CC(=O)NC(=O)NC1CCCCC1)Cc1ccccc1,-1.2,nt,-3.6,-0.4,2.6
O=C(O)/C=C/c1ccc(S(=O)(=O)Nc2ccc(OCc3ccccc3)cc2)cc1,2.4,-2.2,-0.8,1.7,-4.4
O=c1nc(/C=C/c2ccc(O)c(O)c2)oc2ccccc12,nt,-14.7,-1.0,-2.3,-13.9
COCCn1c(=NC(=O)c2cc(-c3cccs3)nc3ccccc23)sc2cc(S(N)(=O)=O)ccc21,nt,-10.8,-8.8,-3.4,-15.2
COC(=O)\C(C(C)=O)=C(/C=C/C=C/N(C)C)N(C)C,nt,61.6*,-5.4,2.1,1.9
Oc1ccc(/C=N/N=C/c2ccc(O)c(O)c2)cc1O,-6.2,72.3*,-12.6,-8.3,0.4
Cc1cccc([C@@H]2[C@@H]3C(=O)N(Cc4ccccc4)C(=O)[C@@H]3[C@]3(Cc4ccccc4)C(=O)N(c4ccccc4)C(=O)N23)c1,0.0,-0.3,7.6,?,-1.4
CC(OC(=O)c1ccccc1C(=O)O)c1ccccc1 (stereo not drawn),-1.8,52.5*,-2.4,1.6,-5.4
Cc1cccc([C@@H]2[C@@H]3C(=O)N(Cc4ccccc4)C(=O)[C@@H]3[C@]3(Cc4ccccc4)C(=O)N(c4cccc(F)c4)C(=O)N23)c1,6.0,nt,-7.2,33.5*,1.2
CCN(C(=O)COC(=O)c1nn(-c2ccccc2)c(=O)c2ccccc12)C1CCS(=O)(=O)C1 (stereo not drawn),-7.8,11.0,2.7,3.1,4.3
Clc1cccc(Cc2c(-c3cccc(Br)c3)nc3ccc(Cl)cn23)c1,-1.8,nt,nt,-0.7,nt
COc1ccc(/C=N/NC(=O)c2cccc([N+](=O)[O-])c2)cc1OC,-0.3,-0.2,2.9,1.5,11.1
CC(C)(C)OC(=O)N1CCC(c2c(C(=O)NCC3CCN(C4CCCC4)C3)cnn2-c2ccc(F)cc2)CC1 (stereo not drawn),0.3,60.2*,-0.1,-5.0,13.8
Cc1ccc(NC(=O)c2cc(S(=O)(=O)N(C)C)ccc2N2CCCC2)cc1S(=O)(=O)N(C)C,8.4,0.1,-9.1,60.0*,0.0
COc1ccc(N2CCN(c3cc(C)c4ccc(O)cc4n3)CC2)cc1,2.5,2.6,-16.8,-0.4,6.7
COc1ccc(S(=O)(=O)N2CCCCC2)cc1NC(=O)c1[nH]c(C)c(C(C)=O)c1C,nt,11.7,-2.2,54.6*,-5.4
O=C(CCN1CCOCC1)c1ccccc1,0.3,2.1,4.1,0.3,-6.6
Cc1nn(-c2ccccc2)c(C)c1-c1cc(C(=O)N/N=C/c2ccc(O)cc2)[nH]n1,-4.2,-1.6,-13.2,6.1,2.7
COc1ccc2[nH]c(C(=O)N/N=C/c3ccccc3OC)cc2c1,0.9,3.9,-8.3,37.0*,-1.4
Cc1ccc2c(CNCc3ccccc3)cc(=O)oc2c1,-4.5,0.9,-15.0,28.9*,0.8
O=c1cc(-c2ccccc2)[nH]n1-c1nc2ccccc2[nH]1,nt,4.3,-8.3,40.8*,-10.3
CC(NS(=O)(=O)/C=C/c1ccccc1)C(=O)O (stereo not drawn),2.0,0.1,-8.4,0.6,1.5
COc1ccc2c3c([nH]c2c1)[C@@H](CO)N(Cc1ccncc1)CC31CN(Cc2ccc(-c3ccccn3)cc2)C1,3.8,nt,nt,nt,nt
COc1ccc(NS(=O)(=O)c2ccc(Oc3cccc(C(=O)O)c3)cc2)cc1,1.6,2.8,1.7,0.6,2.6
O=C(NC(=O)N1CCN(c2ccccc2F)CC1)c1ccccc1,-4.3,88.5*,8.4,0.4,-4.3
